Like-named read-outs stand apart in the source and are kept apart here. In all, about 3,300 compounds went through this assay and about 95 (3%) showed an effect of 50% or more. Shown is part of a subset that was picked to be rich in strong results.
Tested on: HCoV-229E
Parameters: species or system Huh-7; HTS, protection from HCoV-229E induced cell death, luminescent cell viability (CellCounting-Lite 2.0), inhibition rate
Conditions: 24 h post infection, 1 h compound pre-incubation, 10 µM, inhibitor

Structure (SMILES)	229E Inhibition rate [%]	229E Inhibition rate (229E Inhibition rate, 24 h) [%]
CC(C)C[C@H](NC(=O)CN)C(=O)O [Glycyl-L-leucine]	13.8	
C=C(C)[C@@H]1CC[C@]2(C)CC[C@]3(C)[C@H](CC[C@@H]4[C@@]5(C)CCC(=O)C(C)(C)[C@@H]5CC[C@]43C)[C@@H]12 [Lupenone]	9.9	
COc1ccc(/C=C/c2cc(OC)cc(=O)o2)cc1 [Yangonin]	44	
CO[C@H]([C@H](C)[C@H]1O[C@@]2(CC[C@@](C)([C@H]3CC[C@@](C)([C@@H]4O[C@@H]([C@H]5O[C@@](O)(CO)[C@H](C)C[C@@H]5C)C[C@@H]4C)O3)O2)C[C@H](O)[C@H]1C)[C@H](C)C(=O)O [Monensin B]	55.3	
CCCCCCCCCCCCCCCCCC(=O)OC [Methyl stearate]	17.9	
c1cc2c(cc1[C@H]1OC[C@@H]3[C@H]1CO[C@H]3c1ccc3c(c1)OCO3)OCO2 [(-)-Asarinin]	9.2	
O=Cc1cccs1 [2-Thiophenecarboxaldehyde]	6.5	
CC1(C)Oc2cc3oc(=O)ccc3cc2C[C@@H]1O [Decursinol]	0	
Cc1cc(O)c2c(c1)C(=O)c1cccc(O[C@@H]3O[C@H](CO)[C@@H](O)[C@H](O)[C@H]3O)c1C2=O [Chrysophanol 8-O-glucoside]	8.4	
C[C@H]1[C@H](C)CC[C@]2(C)CC[C@]3(C)C(=CC[C@@H]4[C@@]5(C)CC[C@@H](O)[C@](C)(C(=O)O)[C@@H]5CC[C@]43C)[C@H]12 [β-Boswellic acid]	22.5	
C/C=C(\C)C(=O)OC1c2c(ccc3ccc(=O)oc23)OC(C)(C)C1OC(=O)/C(C)=C/C (stereo not drawn) [Praeruptorin B]	53.9	
CCCCCC(C)C(=O)O (centres unmarked) [2-Methylheptanoic acid]	47.5	
COc1cc([C@@H]2c3cc4c(cc3[C@@H]3OC[C@H]2[C@@H]3CO)OCO4)cc(OC)c1OC [Neoanhydropodophyllol]	9.1	
Nc1ncnc2c1ncn2[C@@H]1C[C@H](CO)[C@@H](O)[C@H]1O [Aristeromycin]	57.5	
C=C1CC[C@H]2O[C@]2(C)CC[C@@H]2[C@@H]1CC2(C)C [Caryophyllene oxide]	16.3	
CC(C)=CCC/C(C)=C/C=O [Citral]	47.4	
C[C@H]1O[C@@H](Oc2ccc(COC(=O)CC(O)(CC(=O)OCc3ccc(O[C@@H]4O[C@H](CO)[C@@H](O)[C@H](O)[C@H]4O)cc3)C(=O)Oc3ccc(O[C@H]4O[C@H](CO)[C@@H](O)[C@H](O)[C@H]4O)cc3)cc2)[C@H](O)[C@@H](O)[C@@H]1O (stereo partly drawn) [Parishin]	9.7	
C[C@@H]1CC[C@]2(C(=O)O[C@@H]3O[C@H](CO)[C@@H](O)[C@H](O)[C@H]3O)CC[C@]3(C)C(=CC[C@@H]4[C@@]5(C)CC[C@H](O)[C@](C)(C(=O)O)[C@@H]5CC[C@]43C)[C@@H]2[C@]1(C)O [Ilexsaponin A]	58.5	
CC(=O)OCCC(C)CCC=C(C)C (centres unmarked) [Citronellyl acetate]	16.2	
COc1cc(O)c(CC=C(C)C)c2c1C(=O)CC(c1ccc(O)cc1)O2 (stereo not drawn) [Isoxanthohumol]	23.6	
c1cc2c(cc1O[C@H]1OC[C@H]3[C@@H]1CO[C@@H]3c1ccc3c(c1)OCO3)OCO2 [Sesamolin]	62.2	

Structure (SMILES)	229E Inhibition rate [%]	229E Inhibition rate (229E Inhibition rate, 24 h) [%]
C[C@]12CC[C@@H]3c4ccc(O)cc4CC[C@H]3[C@@H]1CC[C@H]2O [Alpha-Estradiol]	18.2	
CC(C)=CCc1c2ccoc2c(O)c2oc(=O)ccc12 [Alloimperatorin]	0	
CC(=O)c1ccc(O)c(O)c1 [3',4'-Dihydroxyacetophenone]	12.4	
C=C1[C@H]2C[C@H]2[C@]2(C)Cc3occ(C)c3[C@H](O)[C@@H]12 [Lindenenol]	28.5	
CC(C)C(O)C(=O)O (centres unmarked) [2-Hydroxy-3-methylbutanoic acid]	20.4	
CO[C@@H]1[C@H](O)[C@@H](CO)O[C@H]1n1ccc(=O)[nH]c1=O [2′-O-Methyluridine]	20.9	
C=C[C@](C)(O)CC[C@H]1C(=C)CC[C@H]2C(C)(C)CCC[C@]12C [Manool]	42.5	
COc1cc([C@H]2OC[C@H]3[C@@H]2CO[C@@H]3c2ccc(O[C@@H]3O[C@H](CO)[C@@H](O)[C@H](O)[C@H]3O)c(OC)c2)ccc1O[C@@H]1O[C@H](CO)[C@@H](O)[C@H](O)[C@H]1O [Pinoresinol Diglucoside]	23.6	
O=C1c2c(O)cc(O)cc2O[C@H](c2ccc(O)cc2)[C@H]1O [Dihydrokaempferol]	9.9	
COc1cc([C@@H]2OC[C@@H]3[C@H]2CO[C@H]3c2cc(OC)c(O)c(OC)c2)cc(OC)c1O [(-)-Syringaresinol]	16.7	
O=C(O)[C@H]1O[C@@H](Oc2cc(O)c3c(=O)cc(-c4ccc(O)c(O)c4)oc3c2)[C@H](O)[C@@H](O)[C@@H]1O [Luteolin 7-O-glucuronide]	11.2	
O=C(O)Cc1ccccc1O [2-Hydroxyphenylacetic acid]	12.4	
O=C(/C=C/c1ccc(O[C@@H]2O[C@H](CO)[C@@H](O)[C@H](O)[C@H]2O[C@@H]2OC[C@](O)(CO)[C@H]2O)cc1)c1ccc(O)cc1O [Isoliquiritin apioside]	63.8	
CC(C)(O)CC[C@@H](O)[C@](C)(O)[C@H]1CC=C2C3=C(CC[C@@]21C)[C@@]1(C)C[C@H](O)[C@H](O)C[C@H]1C(=O)C3 [Podecdysone B]	11.2	
C[C@H](O)[C@H](O)C1=Nc2c(nc(N)[nH]c2=O)NC1 [7,8-Dihydro-L-biopterin]	24.5	
CCCCCCCCCCCCCCCCC(=O)OC [Methyl heptadecanoate]	20.9	
C=C1C[C@@]23CC[C@H]4[C@@](C)(CCC[C@@]4(C)C(=O)O)[C@@H]2CC[C@]1(O[C@@H]1O[C@H](CO)[C@@H](O)[C@H](O[C@@H]2O[C@H](CO)[C@@H](O)[C@H](O)[C@H]2O)[C@H]1O[C@@H]1O[C@H](CO)[C@@H](O)[C@H](O)[C@H]1O)C3 [Rebaudioside B]	36.9	
c1c2c(cc3c1OCO3)-c1cc3ccc4c(c3c[n+]1CC2)OCO4 [Coptisine (chloride)]		32
CCC/C=C1\OC(=O)C2=C1CC[C@@H](O)[C@H]2O [Senkyunolide H]	47.8	
CC1=CC(=O)[C@@H]2C[C@H]1C2(C)C [Verbenone]	0	
Nc1ncnc2c1ncn2[C@@H]1O[C@H](CO)C[C@H]1O [Cordycepin]	15.3	

Structure (SMILES)	229E Inhibition rate [%]	229E Inhibition rate (229E Inhibition rate, 24 h) [%]
Oc1ccc([C@H]2COc3cc(O)ccc3C2)cc1 [(-)-(S)-Equol]	8.5	
CC(=O)OC/C1=C/C[C@H]2[C@@H](/C=C(\C)C(=O)[C@@]3(OC(C)=O)C[C@H](C)[C@H](OC(=O)c4ccccc4)[C@@H]3[C@H]1OC(C)=O)C2(C)C [Euphorbia factor L7b]	41.1	
C[S@@+]([O-])CCCCN=C=S [(R)-sulforaphane]	54	
O=c1ccc2ccc(O)cc2o1 [Umbelliferone]	54.3	
CCCCCCCCCCCCCCCCCCCCCCCC(=O)OC [Methyl tetracosanoate]	11.5	
COc1ccc(CC(=O)O)cc1 [2-(4-Methoxyphenyl)acetic acid]	0	
C=C1C(=O)[C@@]23[C@H](O)C[C@@H]4C(C)(C)CC[C@H](O)[C@@]4(CO)[C@@H]2CC[C@@H]1[C@H]3O [Kamebakaurin]	0	
COc1cc(C(=O)O)ccc1O [Vanillic acid]	50	
C=C(C)[C@H](CC=C(C)C)Cc1c(O)cc(O)c2c1O[C@H](c1ccc(O)cc1O)CC2=O [sophoraflavanone G]	75.7	
O=C(OCc1ccccc1)c1ccccc1O [Benzyl salicylate]	24.5	
O=C(/C=C/c1ccc(O[C@@H]2O[C@H](CO)[C@@H](O)[C@H](O)[C@H]2O)cc1)c1ccc(O)cc1O [Isoliquiritin]	27.7	
Nc1ncnc2c1ncn2[C@H]1C[C@H](O)[C@@H](CO)O1 [2'-Deoxyadenosine monohydrate]		8.6
C=C1C(=O)O[C@@H]2/C=C(\C)[C@@H](OC(C)=O)C/C=C(\COC(C)=O)C[C@@H](OC(=O)/C(C)=C/CO)[C@@H]12 [Eupalinolide A]		35.1
O=c1c(O[C@@H]2OC[C@@H](O)[C@H](O)[C@H]2O)c(-c2ccc(O)c(O)c2)oc2cc(O)cc(O)c12 [Reynoutrin]	19.1	
C[C@H](CCC(=O)O)[C@H]1CC[C@H]2[C@@H]3C(=O)C[C@@H]4C[C@H](O)CC[C@]4(C)[C@H]3CC[C@]12C [7-Ketolithocholic acid]	20.5	
C[C@H](CC[C@@H](O)C(C)(C)O)[C@H]1CC[C@@]2(C)[C@@H]3CC=C4[C@@H](CC[C@H](O[C@@H]5O[C@H](CO[C@@H]6O[C@H](CO)[C@@H](O)[C@H](O)[C@H]6O)[C@@H](O)[C@H](O)[C@H]5O)C4(C)C)[C@]3(C)[C@H](O)C[C@]12C [Mogroside II-A2]	10	
C[C@@H](O)C(=O)O [D-(-)-Lactic acid (sodium)]	8.1	
COc1cc(-c2coc3cc4c(c(O)c3c2=O)OCO4)cc(O)c1OC [Dichotomitin]	53.3	
C=C1[C@@H](O)[C@]2(O)OC[C@]34[C@H]2[C@@]2(C)[C@H](O)C(=O)C=C(C)[C@@H]2C[C@H]3OC(=O)[C@H](O)[C@@]14O [Eurycomanone]	53.4	
COc1ccc2c3c1O[C@H]1C[C@@H](O)CC[C@]31CCN(C)C2 [Lycoramine]	33.8	
